From PubChem
TDP1 inh: TDP1 (human) enzyme inhibition; AID 485290; recombinant TDP1, AlphaScreen DNA substrate cleavage; Potency, µM (doses to about 130 µM), for the others: at the highest dose activity change, negative = inhibition, hits mostly inhibitors; hit rate 0.28% among 350,000; also: potency is read from the fitted curve at half-maximal effect; nearly all actives have a fitted effect of over 40% in size
Target sequence (Q9NUW8 whole entry, looked up): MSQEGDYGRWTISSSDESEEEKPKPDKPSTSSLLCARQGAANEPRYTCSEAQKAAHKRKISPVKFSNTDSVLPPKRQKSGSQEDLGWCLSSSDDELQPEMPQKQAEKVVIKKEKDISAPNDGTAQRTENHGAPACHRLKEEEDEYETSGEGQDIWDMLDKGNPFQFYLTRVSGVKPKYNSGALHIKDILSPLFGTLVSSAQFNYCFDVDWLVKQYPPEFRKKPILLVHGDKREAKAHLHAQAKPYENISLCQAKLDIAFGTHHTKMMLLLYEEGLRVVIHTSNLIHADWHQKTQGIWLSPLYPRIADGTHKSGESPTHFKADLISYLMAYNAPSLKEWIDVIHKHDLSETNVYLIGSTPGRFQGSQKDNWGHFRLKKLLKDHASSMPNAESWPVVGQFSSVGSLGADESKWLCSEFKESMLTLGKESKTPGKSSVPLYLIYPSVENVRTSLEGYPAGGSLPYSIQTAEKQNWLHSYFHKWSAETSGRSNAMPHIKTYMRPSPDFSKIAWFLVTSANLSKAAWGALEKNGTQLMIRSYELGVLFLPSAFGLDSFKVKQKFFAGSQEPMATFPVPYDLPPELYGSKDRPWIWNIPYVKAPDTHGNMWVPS
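E. coli-derived human Tdp1, 1 nM final. Cpd preinc 15 min RT; substrate 15 nM final, 5 min RT; AS bead mix 10 ug/ml final, 10 min RT. Signal loss = tyrosine-FITC cleavage. No-enzyme wells = max signal.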
IL-1B inflam inh: blocks inflammasome-driven IL-1 beta release | hit rate 4.7% among 360,000 | THP-1 LPS/ATP IL-1B secretion, AlphaLISA, 16 h; hits give low values | activity change, % at 57.5 µM; in the data active = activity change below about -50%; inconclusive = mostly about -30% to -49%
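Secreted IL-1B measured by AlphaLISA bead assay after 16 h compound exposure of THP-1 cells; compounds (final up to 57.5 uM) added 1 h before LPS (250 ng/mL) and ATP (1.25 mM) stimulation; lower signal means less secretion.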
Six1-Eya2 inh: inhibitors of human Six1/Eya2 interaction; AID 651725; Q15475+O00167; AlphaScreen GST-Six1/His-Eya2 binding, biochemical; hits give low values; activity change, % (concentration not given with the values); hit rate 0.56% among 360,000; in the data active = activity change below about -65%; inconclusive = mostly about -30% to -63%
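GST-Six1 + His-Eya2 (5X stock: 250/500 nM); Tris pH 8.0, 300 mM NaCl, 0.05% BSA, 0.02% Tween 20; GSH donor/Ni acceptor beads; 1 h 37 °C dark; AlphaScreen readout.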
CtBP-E1A blk: blocks the CtBP interaction with E1A; AlphaScreen GST-E1A/His-CtBP binding, 1536-well; hits give low values; hit rate 0.49% among 340,000; AID 651724; activity change, % (no concentration beside the values); in the data active = activity change below about -65%; inconclusive = mostly about -30% to -63%
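Protein mix (5X: 125 nM each GST-E1A, His-CtBP) was incubated with pinned compound 2 h at 37 deg C in dark, in 50 mM Tris pH 8.0 buffer with 300 mM NaCl. Glutathione donor and nickel acceptor beads followed; AlphaScreen signal read after 1 h.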
TDP1 cell noCPT: qHTS for Inhibitors of human tyrosyl-DNA phosphodiesterase 1 (TDP1): qHTS in cells in absence of CPT; DT40 Tdp1-/- hTDP1 cells, no CPT, ATP luminescence, 48 h; Potency, µM (titrated, usually from 46.2 µM), without a hit: top-dose activity change, negative = growth inhibition, usual class: inhibitors; hit rate 15% among 420,000; AID 686978, 2013; also: potency is read from the fitted curve at half-maximal effect; nearly all actives have a fitted effect of over 55% in size
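DT40 Tdp1-/-;hTDP1 cells, no CPT (DMSO vehicle only), 400 cells/well; compounds pin-transferred; ≥48 hr, 37 °C; CellTiter-Glo 30 min RT dark, luminescence read.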
TDP1 cell CPT: DT40-hTDP1 cell growth loss with CPT | Potency, µM (doses to about 46.2 µM), without a hit: at the top dose activity change, negative = growth inhibition, most hits filed as inhibitors | chicken DT40 Tdp1-/-;hTDP1 cells + 20 nM CPT, ATP luminescence, 48 h | hit rate 12% among 420,000; also: potency is read from the fitted curve at half-maximal effect; nearly all actives have a fitted effect of over 55% in size
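Cell growth measured by CellTiter-Glo luminescence after a minimum 48 h, 37 C compound exposure with 20 nM CPT in Tdp1-knockout DT40 cells stably expressing hTDP1, seeded 400/well; qHTS titration format.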
An asterisk follows results filed as active; [ ] = dose if it differs, or a comment. Sampled rows, rich in hits. Any-hit rate of the full collection: about 18%. Unless noted, calls follow the shape of the dose curve; as a rule, active = well fitted curve in the direction sought with a large enough effect; inconclusive = small, poorly fitted or top-dose-only effect, or another doubt; inactive = no such curve, though single readings can be large; an effect the other way counts as inactive or inconclusive. % is scaled to controls: 0 for no effect and ±100 for the full control effect.

Screening CN(C)C(=S)NC(C)(C)C returned TDP1 inh 2%, IL-1B inflam inh -4, Six1-Eya2 inh 6, CtBP-E1A blk 3, TDP1 cell noCPT -13% and TDP1 cell CPT 28%.
CC(C)c1ccc(OCC(=O)N(c2ccccn2)C2CCCCC2)cc1 was read as TDP1 inh 6%, IL-1B inflam inh -11, Six1-Eya2 inh 39, CtBP-E1A blk 21, TDP1 cell noCPT 15µM* and TDP1 cell CPT inconclusive.
c1ccc(-n2nnnc2SCc2cccc(CSc3nnnn3-c3ccccc3)n2)cc1 was read as TDP1 inh 1%[56.1 µM], IL-1B inflam inh -10, Six1-Eya2 inh -2, CtBP-E1A blk 6, TDP1 cell noCPT 13µM* and TDP1 cell CPT inconclusive.
CCn1c(=O)cc(SCC(=O)NCc2ccc(Cl)cc2)c2ccccc21 was read as TDP1 inh -2%, TDP1 cell noCPT 21µM* and TDP1 cell CPT 10µM*.
COC(=O)c1cn(C(=O)/C=C/c2ccc(OC)c(OC)c2)c2ccccc12 was read as TDP1 inh -1%, IL-1B inflam inh -69*, Six1-Eya2 inh -5, CtBP-E1A blk inconclusive, TDP1 cell noCPT 16µM* and TDP1 cell CPT inconclusive.
COc1ccc(NC(=O)N2CCn3c2nc2ccccc23)cc1 was read as TDP1 inh 0%, IL-1B inflam inh 18, Six1-Eya2 inh -7, CtBP-E1A blk -3, TDP1 cell noCPT -26% and TDP1 cell CPT -18%.
For Nc1c(S(=O)(=O)c2cccs2)c2nc3ccccc3nc2n1Cc1cccs1 the results were TDP1 inh 2%, IL-1B inflam inh 0, Six1-Eya2 inh 5, CtBP-E1A blk 21, TDP1 cell noCPT inconclusive and TDP1 cell CPT inconclusive.
For COc1ccc(C2/C=C\CN(C(=O)C3CCCC3)CC(=O)N2Cc2ccc(F)cc2)cc1 (stereo not drawn) the results were TDP1 inh 6%, IL-1B inflam inh 20, Six1-Eya2 inh -3, CtBP-E1A blk -22, TDP1 cell noCPT inconclusive and TDP1 cell CPT 21µM*.
For COc1ccc(C(CC(=O)Nc2ccc(C(C)=O)cc2)N2Cc3ccccc3C2=O)cc1 (stereo not drawn) the results were TDP1 inh 0%, TDP1 cell noCPT -4% and TDP1 cell CPT -9%.
For COc1ccc(NC(=O)CSC2=Nc3ccccc3C3=NC(CCC(=O)NCc4ccc(F)cc4)C(=O)N23)cc1Cl (stereo not drawn) the results were TDP1 inh 5%, TDP1 cell noCPT 15µM* and TDP1 cell CPT inconclusive.
For Cc1ccc(C)c(-c2nnc(NC(=O)COc3ccccc3)o2)c1 the results were TDP1 inh 5%, IL-1B inflam inh 11, Six1-Eya2 inh -19, CtBP-E1A blk -14, TDP1 cell noCPT inconclusive and TDP1 cell CPT inconclusive.
`O=C(Cc1ccc(Br)cc1)NC1CCCc2ccccc21` (stereo not drawn) gave TDP1 inh 2%, IL-1B inflam inh 8, Six1-Eya2 inh -1, CtBP-E1A blk 15, TDP1 cell noCPT inconclusive and TDP1 cell CPT inconclusive.
`CCOC(=O)C1CCN(C(=O)c2ccc(OCC(=O)Nc3ccc(OCC)cc3)c(OC)c2)CC1` gave TDP1 inh 3%[0.505 µM], IL-1B inflam inh -23, Six1-Eya2 inh 7, CtBP-E1A blk -2, TDP1 cell noCPT 16µM* and TDP1 cell CPT 21µM*.
`CCOC(=O)c1cc2c(=O)n3ccccc3nc2n(CC2CCCO2)c1=NC(=O)c1cc(C)cc(C)c1` (stereo not drawn) gave TDP1 inh 3%, TDP1 cell noCPT 0.037µM* and TDP1 cell CPT 0.16µM*.
Screening CC(=O)N(c1ccc2oc(=O)sc2c1)S(=O)(=O)c1cccc2cccnc12 returned IL-1B inflam inh 1, Six1-Eya2 inh -24, CtBP-E1A blk -14, TDP1 cell noCPT inconclusive and TDP1 cell CPT inconclusive.
O=C(NC(=S)Nc1cc(C(F)(F)F)ccc1N1CCOCC1)c1ccco1 was read as TDP1 inh 7%, IL-1B inflam inh inconclusive, Six1-Eya2 inh -3, CtBP-E1A blk -7, TDP1 cell noCPT inconclusive and TDP1 cell CPT inconclusive.
Screening Cc1[nH]c2ccc(F)cc2c1CCN(Cc1ccncc1)C(=S)Nc1ccc(F)cc1 returned TDP1 inh 6%, IL-1B inflam inh inconclusive, Six1-Eya2 inh -11, CtBP-E1A blk 0, TDP1 cell noCPT inconclusive and TDP1 cell CPT inconclusive.
For CCc1ccc(S(=O)(=O)c2nnn(-c3cccc(C)c3)c2N)cc1 the results were TDP1 inh 2%, TDP1 cell noCPT 15µM* and TDP1 cell CPT 21µM*.
Cc1cccc(N=C2C(=O)Nc3c(Cl)cccc32)c1 was read as TDP1 inh 6%, IL-1B inflam inh 19, Six1-Eya2 inh 5, TDP1 cell noCPT 29µM* and TDP1 cell CPT inconclusive.
CC(Sc1nc(-c2ccccc2)cc(=O)[nH]1)C(=O)O (stereo not drawn) was read as TDP1 inh 2%, IL-1B inflam inh -7, Six1-Eya2 inh 7, CtBP-E1A blk -2, TDP1 cell noCPT -9% and TDP1 cell CPT -9%.
Screening COc1cccc(C(=O)Nc2c(C(=O)NC(C)(C)C)oc3ccccc23)c1 returned TDP1 inh -2%, TDP1 cell noCPT inconclusive and TDP1 cell CPT 18µM*.
Screening COc1cc(C(=O)NC(=S)Nc2cccc(-c3cc4ccccc4oc3=O)c2)cc(OC)c1OC returned TDP1 inh 2%, IL-1B inflam inh -1, Six1-Eya2 inh 0, CtBP-E1A blk -11, TDP1 cell noCPT inconclusive and TDP1 cell CPT inconclusive.
Screening CCC(C)(C)C1CCC2(CC1)NC(=O)N(CC(=O)N(C)CC(=O)Nc1ccccc1C(F)(F)F)C2=O (stereo not drawn) returned TDP1 inh 6%, IL-1B inflam inh inactive, Six1-Eya2 inh 9, CtBP-E1A blk 11, TDP1 cell noCPT inconclusive and TDP1 cell CPT 23µM*.
`O=C(NCc1ccco1)C1CC(c2cc(C(F)(F)F)cc(C(F)(F)F)c2)=NO1` (stereo not drawn) gave TDP1 inh 2%, IL-1B inflam inh 70, Six1-Eya2 inh 0, TDP1 cell noCPT 2.3µM* and TDP1 cell CPT 2.6µM*.
Screening CN1CCN(C(=S)NC(=O)c2cccc(S(=O)(=O)N(C)C)c2)CC1 returned TDP1 inh 1%, IL-1B inflam inh -2, Six1-Eya2 inh 5, CtBP-E1A blk 6, TDP1 cell noCPT -14% and TDP1 cell CPT -2%.
For CC(=O)Nc1ccc(S(=O)(=O)n2cnc3cc(C)c(C)cc32)cc1 the results were TDP1 inh -4%, IL-1B inflam inh 10, Six1-Eya2 inh 10, CtBP-E1A blk 17, TDP1 cell noCPT 18µM* and TDP1 cell CPT 8.2µM*.
`CC(=O)Nc1cc(-c2cccc(NS(C)(=O)=O)c2)cn2c(-c3ccc(F)c(Cl)c3)cnc12` gave Six1-Eya2 inh -22, CtBP-E1A blk -17, TDP1 cell noCPT 23µM* and TDP1 cell CPT inconclusive.
For Cc1sc(NC(=O)c2ccc(F)cc2)c(CN2CCCCCC2)c1C the results were TDP1 inh 3%, IL-1B inflam inh -28, Six1-Eya2 inh 3, CtBP-E1A blk -2, TDP1 cell noCPT 13µM* and TDP1 cell CPT 13µM*.
